Shown is part of a subset that was picked to be rich in the strongest signals.
Legend:
Assay in all cases: glycan array binding signal (z-score within array); higher = stronger binding
Conditions in all cases: glycan notation: IUPAC condensed, linker removed
[1] = target: GlcNAc(b1-2)[GlcNAc(b1-4)]Man(a1-3)[GlcNAc(b1-4)][GlcNAc(b1-2)Man(a1-6)]Man(b1-4)GlcNAc(b1-4)GlcNAc
Method in brief: (§1)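 Glycan array data came from 3228 arrays in the Consortium for Functional Glycomics database, and only arrays with an available protein sequence were kept. Glycan names were put into IUPAC-condensed notation, and columns mapping to the same glycan were averaged. The binding signal is a within-array Z-score, averaged across arrays of one protein sequence run at different concentrations or buffers and across linkers. A negative Z-score can be read as non-binding.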

[2] = target: GlcNAc(b1-2)[GlcNAc(b1-4)]Man(a1-3)[GlcNAc(b1-4)][GlcNAc(b1-2)[GlcNAc(b1-6)]Man(a1-6)]Man(b1-4)GlcNAc(b1-4)[Fuc(a1-6)]GlcNAc
Method in brief: as §1

[3] = target: GlcNAc(b1-2)[GlcNAc(b1-6)]Man(a1-6)[GlcNAc(b1-2)Man(a1-3)]Man(b1-4)GlcNAc(b1-4)[Fuc(a1-6)]GlcNAc
Method in brief: as §1

[4] = target: GlcNAc(b1-2)[GlcNAc(b1-6)]Man(a1-6)[GlcNAc(b1-4)][GlcNAc(b1-2)Man(a1-3)]Man(b1-4)GlcNAc(b1-4)GlcNAc
Method in brief: as §1

GlcNAc(b1-3)Gal = target: GlcNAc(b1-3)Gal
Method in brief: as §1

GlcNAc(b1-3)GalNAc = target: GlcNAc(b1-3)GalNAc
Method in brief: as §1

[5] = target: GlcNAc(b1-3)[GlcNAc(b1-6)]Gal(b1-4)GlcNAc
Method in brief: as §1

[6] = target: GlcNAc(b1-3)[GlcNAc(b1-6)]GalNAc
Method in brief: as §1

GlcNAc(b1-6)GalNAc = target: GlcNAc(b1-6)GalNAc
Method in brief: as §1

[7] = target: Man(a1-2)Man(a1-6)[Man(a1-3)]Man(a1-6)[Man(a1-2)Man(a1-2)Man(a1-3)]Man(b1-4)GlcNAc(b1-4)GlcNAc
Method in brief: as §1

[8] = target: Man(a1-3)[Man(a1-6)]Man(b1-4)GlcNAc(b1-4)[Fuc(a1-6)]GlcNAc
Method in brief: as §1

[9] = target: Neu5Ac(a2-3)Gal(b1-3)GalNAc6S
Method in brief: as §1

[10] = target: Neu5Ac(a2-3)Gal(b1-3)GlcNAc(b1-4)Gal(b1-4)Glc
Method in brief: as §1

[11] = target: Neu5Ac(a2-3)Gal(b1-3)GlcNAc6S
Method in brief: as §1

[12] = target: Neu5Ac(a2-3)Gal(b1-3)[GlcNAc(b1-6)]GalNAc
Method in brief: as §1

[13] = target: Neu5Ac(a2-3)Gal(b1-4)GlcNAc(b1-3)Gal(b1-4)GlcNAc(b1-3)Gal(b1-4)GlcNAc
Method in brief: as §1

[14] = target: Neu5Ac(a2-3)Gal(b1-4)GlcNAc(b1-3)Gal(b1-4)GlcNAc(b1-6)[Gal(b1-3)]GalNAc
Method in brief: as §1

[15] = target: Neu5Ac(a2-3)Gal(b1-4)GlcNAc(b1-3)[Neu5Ac(a2-3)Gal(b1-4)GlcNAc(b1-6)]GalNAc
Method in brief: as §1

[16] = target: Neu5Ac(a2-3)Gal(b1-4)GlcNAc(b1-6)GalNAc
Method in brief: as §1

[17] = target: Neu5Ac(a2-3)Gal(b1-4)[Fuc(a1-3)]GlcNAc(b1-3)Gal(b1-4)GlcNAc
Method in brief: as §1

Neu5Ac(a2-3)GalNAc = target: Neu5Ac(a2-3)GalNAc
Method in brief: as §1

[18] = target: Neu5Ac(a2-6)Gal(b1-4)GlcNAc(b1-2)Man(a1-3)[GlcNAc(b1-4)][Neu5Ac(a2-6)Gal(b1-4)GlcNAc(b1-2)Man(a1-6)]Man(b1-4)GlcNAc(b1-4)GlcNAc
Method in brief: as §1

[19] = target: Neu5Ac(a2-6)Gal(b1-4)GlcNAc(b1-2)Man(a1-3)[Neu5Ac(a2-6)Gal(b1-4)GlcNAc(b1-2)Man(a1-6)]Man(b1-4)GlcNAc(b1-4)GlcNAc
Method in brief: as §1

[20] = target: Neu5Ac(a2-6)Gal(b1-4)GlcNAc(b1-2)Man(a1-6)[Man(a1-3)]Man(b1-4)GlcNAc(b1-4)GlcNAc
Method in brief: as §1

[21] = target: Neu5Ac(a2-6)Gal(b1-4)GlcNAc(b1-3)Gal(b1-4)GlcNAc(b1-6)[Gal(b1-3)]GalNAc
Method in brief: as §1

[22] = target: Neu5Ac(a2-6)GlcNAc(b1-4)GlcNAc(b1-4)GlcNAc
Method in brief: as §1

[23] = target: Neu5Ac(a2-8)Neu5Ac(a2-3)Gal(b1-3)GalNAc(b1-4)[Neu5Ac(a2-8)Neu5Ac(a2-3)]Gal(b1-4)Glc
Method in brief: as §1

[24] = target: Neu5Ac(a2-8)Neu5Ac(a2-3)[GalNAc(b1-4)]Gal(b1-4)Glc
Method in brief: as §1

[25] = target: Neu5Ac(a2-8)Neu5Ac(a2-8)Neu5Ac(a2-3)[Gal(b1-3)GalNAc(b1-4)]Gal(b1-4)Glc
Method in brief: as §1

[26] = target: Neu5Ac(a2-8)Neu5Ac(a2-8)Neu5Ac(a2-8)Neu5Ac(a2-3)[GalNAc(b1-4)]Gal(b1-4)Glc
Method in brief: as §1

[27] = target: Neu5Gc(a2-3)Gal(b1-3)GlcNAc
Method in brief: as §1

B1: Cohesin-marm-DC-ASGPR (protein)
chain: LDITSHHHHHHDDLDAVRIKVDTVNAKPGDTVRIPVRFSGIPSKGIANCDFVYSYDPNVLEIIEIEPGDIIVDPNPDKSFDTAVYPDRKIIVFLFAEDSGTGAYAITKDGVFATIVAKVKEGAPNGLSVIKFVEVGGFANNDLVEQKTQFFDGGVNVGDTTEPATPTTPVTTPTTTDDLDAASSKFQRDLVTLRTDFSNFTSNTLAEIQALTSQGSSLQETIASLKAEVEGHKQELQAGASELQEHNKQKAHLGRCPHTCVCPSSFVCVPVHSEILLRVQQLVQDLNKLSCQVAILKNNATTERTCCPINWVEHQGSCYWFSRSGKTWPEAERYCQLENTHLVVINSREEQNFVQAHLGSAYTWMGLSDPEGVWKWVDGTDYSSGFQNWKPGQPDDWQGHGLGGGEDCAHFHPDGRWNDDVCQRSYHWVCEAGLTQASQDSHAS
glycan array binding signal (z-score) [1]: -0.278
glycan array binding signal (z-score) [2]: -0.313
glycan array binding signal (z-score) [3]: -0.298
glycan array binding signal (z-score) [4]: -0.311
glycan array binding signal (z-score) (GlcNAc(b1-3)Gal): -0.306
glycan array binding signal (z-score) (GlcNAc(b1-3)GalNAc): -0.287
glycan array binding signal (z-score) [5]: -0.313
glycan array binding signal (z-score) [6]: -0.291
glycan array binding signal (z-score) (GlcNAc(b1-6)GalNAc): 4.74
glycan array binding signal (z-score) [7]: -0.287
glycan array binding signal (z-score) [8]: -0.31
glycan array binding signal (z-score) [9]: -0.245
glycan array binding signal (z-score) [10]: -0.303
glycan array binding signal (z-score) [11]: -0.277
glycan array binding signal (z-score) [12]: -0.303
glycan array binding signal (z-score) [13]: -0.288
glycan array binding signal (z-score) [14]: -0.307
glycan array binding signal (z-score) [15]: -0.311
glycan array binding signal (z-score) [16]: 4.81
glycan array binding signal (z-score) [17]: -0.244
glycan array binding signal (z-score) (Neu5Ac(a2-3)GalNAc): -0.309
glycan array binding signal (z-score) [18]: -0.308
glycan array binding signal (z-score) [19]: -0.126
glycan array binding signal (z-score) [20]: -0.314
glycan array binding signal (z-score) [21]: -0.308
glycan array binding signal (z-score) [22]: -0.312
glycan array binding signal (z-score) [23]: -0.296
glycan array binding signal (z-score) [24]: 3.43
glycan array binding signal (z-score) [25]: -0.305
glycan array binding signal (z-score) [26]: 5.27
glycan array binding signal (z-score) [27]: -0.264

Reference: the supplement of paper PMC8728848
